This is an account of results in ChEMBL document CHEMBL3988442, “University of Dundee, Small-Polar-MMV Screening Library” (2021).

In all, about 48,000 compounds went through this assay and about 13,000 (27%) showed an effect of 50% or more. This is one part of the list.

The test system of the assay is Wolbachia pipientis. Kind of assay: Anti-Wolbachia Cell-Based Screen. It counts as functional. Also noted: scale not given: in the data most compounds retested in dose-response had high values. Conditions: 5 µM.
As to `CSc1cccc(CN(C)C(=O)C2CC(=O)N(CCN(C)C)C2)c1` (centres undefined), the “Percent Effect” value turned out to be 0.2115%.
`CC(C)Oc1ccc(Cl)c(C(=O)N2CCN(CCO)CC2)n1`: the “Percent Effect” value is reported as 76.59%.
Then `CC(C)C(C)(O)CNC(=O)Nc1ccccn1` (centres undefined), with -16.52%.
Regarding `O=C(COCc1nc(-c2ccncc2)no1)NC1CCCCC1`, the “Percent Effect” value is -10.3%.
On to `Cc1cc(-c2cnc(NC3CCCC3)nc2-c2ccoc2)on1`, for which the “Percent Effect” value is listed as 77.66%.
For the compound `COc1ccc(-c2ccncc2)cc1CNC1CCCC1`, the “Percent Effect” value is reported as -7.134%.
In the case of `c1cnnc(N2CCCC(NCc3ccc(-n4cncn4)cc3)C2)c1` (centres undefined) it was -12.46%; in that of `Cc1ccc(C(=O)NC2CCN(C)CC2)cc1N(C)S(C)(=O)=O`, 12.36%.
For the compound `COc1cc2ccn(CCS(C)(=O)=O)c(=O)c2cc1F`, the “Percent Effect” value is reported as 3.704%.
`NCCc1c(-c2ccccc2)[nH][nH]c1=O.O=C(O)C(=O)O`: the “Percent Effect” value is on record as 104.8%.
Consider `COC(=O)c1sccc1S(=O)(=O)N1CCc2c(ncnc2N(C)C)C1`, for which the “Percent Effect” value came to -35.5%.
Then `CC(C)c1cc(C(=O)N2CCN(Cc3ccco3)CC2)n[nH]1`, with 11.56%.
In the case of `CC(C)CCc1noc(CN2CCCN(C(=O)c3ccco3)CC2)n1` it was -6.659%; in that of `CCO[C@H]1CN(C(=O)c2ccc3c(c2)OCO3)[C@@H]2COC[C@H]12`, 0.5362%.
`CC(NC(=O)Nc1nccs1)c1cccnc1` (centres undefined): the “Percent Effect” value is reported as -1.338%.
Take `Cc1nc(C2CCCN2C(=O)CN(C)Cc2ccccc2)no1` (centres undefined): the “Percent Effect” value turned out to be 10.99%.
Turning to `CNC(=O)NCC(CO)Cc1cccc(OC(F)(F)F)c1` (centres undefined), the “Percent Effect” value is 137.5%.
Consider `O=C(NCCc1nnc2n1CCC2)N(Cc1ccco1)C1CCCC1`, for which the “Percent Effect” value was -12.78%.
`Cc1ccc(OCCN(C)C(C)c2cccc(S(N)(=O)=O)c2)cc1` (centres undefined): the “Percent Effect” value is listed as 121.8%.
Take `CN1CCC(Cc2nc(-c3cnccn3)n(Cc3ccccc3)n2)CC1`: the “Percent Effect” value was 21.66%.
Then `NC(=O)CSc1ccccc1NC(=O)CC1C=CCC1` (centres undefined), with 119.4%; and `Cn1c(C(F)(F)F)nn(CCNC(=O)CSCc2ccccc2)c1=O`, with 0.8754%.
In the case of `Cc1cc(CNC(=O)N2CCN(C(C)c3cccnc3)CC2)c(C)o1` (centres undefined) it was -1.868%; in that of `COc1ccc(Oc2ncccc2F)cc1CN1CCCC1`, -25.38%.
With `COCCSc1ccc(C(C)NC(=O)Nc2cccnc2)cc1` (centres undefined), the “Percent Effect” value was determined as -3.032%.
Then `COCC(=O)N1CCCC1c1nc(C)c2c(n1)N(CC(C)C)C(=O)CC2` (centres undefined), with 117%; and `CC(=O)N(Cc1noc(C)n1)C1CCN(Cc2cc(C)on2)C1` (centres undefined), with 0.668%; and `CNCC(=O)NC1CC(C)(C)Cc2nc(C(C)(C)C)ncc21` (centres undefined), with 107.2%.
With `CCc1ncc(CN(C)C2CCN(c3sccc3C#N)C2=O)s1` (centres undefined), the “Percent Effect” value came to 0.715%.
Then `CN(C)[C@@H]1CO[C@H](CNC(=O)c2cccs2)[C@H]1O`, with 5.998%; and `CCCN(CCC)S(=O)(=O)c1cc(NC(C)=O)ccc1C`, with 31.01%.
Consider `COc1cc(N2C[C@@H](C)[C@](O)(C3CC3)C2)nc(N)n1`, for which the “Percent Effect” value is -24.25%.
As to `CC(NCC1CCN(CCO)CC1)c1cccnc1` (centres undefined), the “Percent Effect” value is reported as -1.701%.
For the compound `OCC1CCN(c2ccc(NCc3ccsc3)nc2)CC1`, the “Percent Effect” value is -9.25%.
Then `CCc1nc(CN(C)C(=O)C2CCC(=O)N(CC3CCCCC3)C2)no1` (centres undefined), with -15.94%; and `NC(=O)c1cncc(Oc2cccc(CN3CCCC3)c2Cl)n1`, with 9.192%; and `CC(=O)c1ccc(N2CCN(C(=O)c3cc(C(C)C)nn3C)CC2)cc1`, with -2.718%.
As for `CCn1cnnc1C1CCN(C(=O)c2cc(C)n(CC)c2C)CC1`, the “Percent Effect” value is 80.75%.
In the case of `CN1CCN(c2ncc3c(c2C(=O)O)CCN(C2CCOC2)C3)CC1.O=C(O)C(F)(F)F.O=C(O)C(F)(F)F` (centres undefined) it was 2.308%; in that of `Cc1ccc2c(c1)C(NC1CCN(C)CC1)CCCO2` (centres undefined), 0.3143%; in that of `CC(=O)N1CCC2(CC1)CC(Oc1ccccc1)CO2` (centres undefined), -5.824%.
In the case of `COc1c(C2CCCN2C(=O)c2cccc(C)n2)c(C)nn1C` (centres undefined) it was 93.53%; in that of `O=C(c1ccc(C2CCCN2)s1)N1CCC2(CCCO2)CC1` (centres undefined), 16.77%.
`c1ccc(CCN2CCCC(c3noc(C4CC4)n3)C2)cc1` (centres undefined): the “Percent Effect” value is given as -7.15%.
In the case of `CCOc1cccc(C(C)NCc2ccc(OC)c(OC)c2OC)c1` (centres undefined) it was 2.292%; in that of `Cc1nc(CN(C)C2CCN(CCc3cccs3)C2)no1` (centres undefined), 100.8%.
Then `O=C(C1CCCOC1)N1CCCCc2ccccc21` (centres undefined), with -3.66%; and `CC(C)CN1C[C@@H]2C(=O)NC3(CCN(C(=O)c4cccnc4)CC3)[C@@H]2C1`, with 1.9%; and `CC(=O)N1N=C(c2ccccc2)OC1C(=O)NCCc1ccc(Cl)cc1` (centres undefined), with 146.7%.
As for `CS(=O)(=O)N1C[C@H]2N(c3ncccn3)CCC[C@@]2(C(=O)NCC2CC2)C1`, the “Percent Effect” value came out at 106.2%.
In the case of `Cc1ncsc1C(=O)N(C)Cc1ccncc1` it was -15.3%; in that of `Cn1ncc2c(NCC(=O)N3CCNCC3)nc(C(C)(C)C)nc21`, -6.319%; in that of `Cc1nn(C)c(N2CCOCC2)c1CNCC1CCCN1C` (centres undefined), -4.188%.
On to `O=C(c1ccncc1)N1CCC2(CC1)CCN(C(=O)c1cccnc1)C2`, for which the “Percent Effect” value is given as 102.3%.
In the case of `CC[C@@]1(O)CCN(C(=O)CCc2cnn(C)c2)C[C@H]1O` it was -7.505%.
Then `Cc1cccc(CN2CCCC(c3nccs3)C2)n1` (centres undefined), with 160.1%.
In the case of `CCn1cc(C(=O)N2CCCC(c3[nH]ncc3S(C)(=O)=O)C2)cn1` (centres undefined) it was -1.066%.
As for `Cc1nc(CN2CCC3(CCCN(Cc4ccoc4)C3)C2=O)cs1.O=C(O)C(F)(F)F.O=C(O)C(F)(F)F` (centres undefined), the “Percent Effect” value was determined as 117.4%.
`CN1C[C@@H]2CN(C(=O)C3CCOC3)C[C@@H]2C1=O` (some centres undefined): the “Percent Effect” value is recorded as 0.8988%.
In the case of `Cc1cccc(CN2CCc3ncnc(N4CCOCC4)c3CC2)n1.O=C(O)C(F)(F)F` it was -7.957%; in that of `Cc1nc2c(c(Nc3ccccn3)n1)CN(S(C)(=O)=O)CC2`, 109%; in that of `N[C@@H]1c2ccccc2C2(CCN(C(=O)c3cncc(Cl)c3)CC2)[C@H]1O`, -1.083%.
Then `O=C(CNc1ccc(OC2CCOC2)cc1)NCc1cccs1` (centres undefined), with 90.04%.
On to `NC(=O)C(NC(=O)CSCc1ccc(Cl)s1)c1ccccc1` (centres undefined), for which the “Percent Effect” value is reported as 12.02%.
Then `Cc1noc(C)c1-c1nc(C2CCCN(C(=O)CN)C2)ccc1CO` (centres undefined), with 107.5%.
Turning to `CC(=O)N1C[C@H]2CNC[C@@]2(C(=O)NCCOc2ccccc2F)C1`, the “Percent Effect” value is recorded as -24.48%.
Then `COCC(=O)N1CCC2(COCc3c(C)nc(N(C)C)nc32)C1` (centres undefined), with 100.6%; and `COCC(=O)NC(c1ccc(Cl)cc1)c1noc(C)n1` (centres undefined), with 10.23%.
In the case of `O=C(NC1CC1)[C@H]1CC[C@@H]2[C@@H](CCN2c2ncc(F)cn2)O1.O=C(O)C(F)(F)F` it was -10.92%.
For `COc1cc(CN2CC(=O)N(c3ccc(C)cc3)CC2C)cc(OC)c1` (centres undefined), the “Percent Effect” value is given as -3.228%.
For `Cc1ccc2c(c1)CN(C(=O)C1CCCCC1)C(CN(C)C)CO2.Cl` (centres undefined), the “Percent Effect” value is -7.003%.
Then `Cn1ccnc1-c1cccc(NC(=O)NCCCO)c1`, with -3.437%; and `CCC(C)(NCc1ncc(C(C)C)o1)c1nccs1` (centres undefined), with -9.094%; and `COc1cc(C)ccc1OCC(=O)NS(=O)(=O)c1cc(F)ccc1F`, with 4.965%.
In the case of `Cc1ccc(N2CC3(COCCN(Cc4nccs4)C3)OCC2=O)s1.O=C(O)C(F)(F)F` (centres undefined) it was -2.22%; in that of `CCN(Cc1ccco1)C(=O)NCc1nnc2n1CCC2`, -0.2431%; in that of `CC1c2cccn2CCN1S(=O)(=O)N1CCCCCC1` (centres undefined), -11.34%.
In the case of `CCc1nc(CNCC2(C(N)=O)CCOCC2)cs1` it was 1.973%; in that of `COc1ncccc1-c1nc(-c2ccccn2)nn1C1CCN(C)CC1`, -6.109%.
Turning to `c1cc(-c2ccc(CN3CCC4(CCNCC4)CC3)s2)[nH]n1`, the “Percent Effect” value came out at 13.89%.
For the compound `COCC(=O)N1CCN(c2cc(C)nc(C3CCCN3C(C)=O)c2)CC1` (centres undefined), the “Percent Effect” value was determined as 105.4%.
In the case of `COc1ncc(CN2CCCC2c2[nH]ncc2C(=O)N(C)C)cn1` (centres undefined) it was 107.3%; in that of `CCOc1ncccc1NC(=O)N1CCOCC1C` (centres undefined), -9.997%; in that of `Cc1ccc(CN2CCNC(C(=O)NC3CC3)C2)cc1C` (centres undefined), 34.83%.
In the case of `CN1CCc2[nH]nc(C(=O)N3CCCC4(CN(C)C(=O)O4)C3)c2C1` (centres undefined) it was 0.3528%; in that of `FC(F)(F)Cn1ccnc1CN1CCOC(Cn2cccn2)C1` (centres undefined), -0.9498%.
On to `Cc1cc(C)n(CC2CCCN2C(=O)c2cccc3[nH]ncc23)n1` (centres undefined), for which the “Percent Effect” value is -3.123%.
Then `Cc1nc(C)n(CC2CN(CCc3ccccn3)CCO2)n1` (centres undefined), with -80.6%.
With `O=S(=O)(C1CC1)N1CCO[C@H]2[C@H](OCC3CCCC3)CC[C@@H]21`, the “Percent Effect” value is -8.752%.
In the case of `COc1ccc(CNC(Cn2cncn2)c2ccccc2)cc1C` (centres undefined), the “Percent Effect” value was -2.513%.
With `CC(C)(NC(=O)c1cnc(C(C)(C)C)s1)C(N)=O`, the “Percent Effect” value was -3.596%.
Then `Cc1cc(O)cc2c(=O)oc(CC(C)O)cc12` (centres undefined), with -7.016%; and `CCN(Cc1noc(C)n1)C(=O)CCc1scnc1C`, with 1.92%; and `CC(C)[C@@H]1CN(S(=O)(=O)Cc2ccccc2)C[C@H]1C(=O)O`, with 3.081%.
